From PubChem BioAssay AID720509 (The Scripps Research Institute Molecular Screening Center, 2013)
About 760 (0.21%) of roughly 370,000 compounds were called active. The sample as a whole holds a higher share of actives than the screen did. Unmarked numbers belong to inactive results.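 How the source made its calls: active means inhibition above a per-campaign cutoff: mean of compounds within control limits plus 3 SD (cut at about 15% in these data); inactive means the rest.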

Target: Fibrinogen beta chain (Homo sapiens) (UniProt P02675)
Assay: small molecules displacing Tn6 from DD(E) complex – biochemical, fluorescence polarization, human fibrin, Tn6 probe, primary screen (AID 720509);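 further: 0% = median of all compound wells on the plate and 100% = blocking peptide control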
Conditions: Fibrin DD(E) TRITC-Tn6 fluorescence polarization displacement; at 8.3 µM; stronger effect = higher value

Chain of Fibrinogen beta chain (Homo sapiens) (P02675 whole entry, looked up): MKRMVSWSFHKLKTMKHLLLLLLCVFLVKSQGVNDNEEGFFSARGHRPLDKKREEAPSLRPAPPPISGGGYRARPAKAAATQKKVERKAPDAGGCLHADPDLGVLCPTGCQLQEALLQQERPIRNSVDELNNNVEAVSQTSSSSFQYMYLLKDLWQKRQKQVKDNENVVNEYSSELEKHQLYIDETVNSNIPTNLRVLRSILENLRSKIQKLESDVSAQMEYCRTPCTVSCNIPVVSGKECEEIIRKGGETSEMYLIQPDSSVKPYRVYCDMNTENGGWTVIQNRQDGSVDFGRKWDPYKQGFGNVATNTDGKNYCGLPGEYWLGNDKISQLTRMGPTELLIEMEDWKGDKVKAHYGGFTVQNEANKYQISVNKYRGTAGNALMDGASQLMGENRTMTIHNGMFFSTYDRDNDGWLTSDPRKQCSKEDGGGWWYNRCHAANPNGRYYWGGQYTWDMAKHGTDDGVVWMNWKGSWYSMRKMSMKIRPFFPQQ

In the case of `CN(C)CCCn1c(N)c(C#N)c2nc(C#N)c(C#N)nc21`, the inhibition is reported as 15.8% (active).
With `Cc1cc2nc3c(=O)[nH]c(=O)nc-3n(C[C@H](O)[C@H](O)[C@H](O)CO)c2cc1C` the inhibition was 16.3% (active).
In the case of `CONc1nc2nonc2nc1NOC`, the inhibition is reported as 15.3% (active).
`COc1ccc(Nc2nc(-c3ccccc3)cs2)cc1` was tested, and the inhibition was 16.7% (active).
In the case of `Cc1cc(C)c2nc(NC(=O)C3CCCO3)sc2c1` (stereo not drawn), the inhibition is reported as 15.3% (active).
`Cc1nn(C)cc1N1C(=O)c2cccc3c(N)ccc(c23)C1=O` was tested, and the inhibition was 19.6% (active).
For `CCc1ccccc1NC(=S)Nc1cc(OC)c(NC(=O)C(C)C)cc1OC`, the inhibition was 52.5% (active).
For `O=c1cc(Cn2nnc(-c3ccc(Cl)cc3)n2)nc2sccn12`, the inhibition was 16.1% (active).
`CCOCC(=O)NCc1ccc2c(c1)cc(C)n2C` was tested, and the inhibition was 22.7% (active).
In the case of `O=C(NCCNc1ccccc1[N+](=O)[O-])c1ccccc1F`, the inhibition is reported as 16.1% (active).
For `Cc1ccc(-c2nn(-c3ccccc3)cc2/C=C/C(=O)Nc2cccc(S(N)(=O)=O)c2)cc1`, the inhibition was 52% (active).

Compared with `Cc1cccc(N(C(=O)c2csnn2)C(C(=O)NCc2ccccc2)c2ccncc2)c1` (stereo not drawn), `Cc1ccc(CNC(=O)Cc2cn(C)c3ccccc23)cc1` is lower in inhibition: 1% for the first, -3.12% for the second.

First: CC(C)NC(=O)c1ccccc1S(=O)c1ccccc1C#N (stereo not drawn)
Second: Cc1c(C(=O)NCCCc2ccccc2)cccc1[N+](=O)[O-]
The inhibition of the first is lower: -6.4% for the first, 7.53% for the second.

Compared with `CCn1nnc2cc(C(=O)Nc3ccc(C(=O)OC(C)C)cc3)ccc21`, `CCc1ccc(NC(=O)CN2CCC(C(=O)c3ccc(OC)cc3)CC2)cc1` is higher in inhibition: -3.39% for the first, 3.02% for the second.

First: Cc1cccc(C)c1N1CCN(S(=O)(=O)N2CCOCC2)CC1
Second: Cc1ccc(NC(=O)C(C)Sc2nnc(C3CC3)n2C2CC2)cc1S(=O)(=O)N1CCOCC1 (stereo not drawn)
The inhibition of the first is higher: -1.95% for the first, -3.46% for the second.

Going from `COc1ccc(-c2c(-c3cc(OC)cc(OC)c3)n(C)c3ccc(-c4ccn[nH]4)cc23)cc1` to `COc1ccc(-n2cnnc2SCC(=O)Nc2cccc(S(N)(=O)=O)c2)cc1`, the inhibition rises from 7.03% to 11.3%.

First: CCN(CC)CCCC(C)n1c2nc(=O)[nH]c(=O)c-2nc2cc(Cl)ccc21 (stereo not drawn)
Second: Cc1cc(=O)oc(C)c1C(=O)NCCN(C)Cc1ccccc1
The inhibition of the first is higher: 0.53% for the first, -1.95% for the second.

Going from `S=c1[nH]cc(-c2ccc(Cl)cc2)n1-c1ccccc1` to `COc1ccc(NC(=S)N2N=CCC2c2ccccc2)cc1` (stereo not drawn), the inhibition rises from 1.55% to 4.08%.

First: COc1cc(C(=S)N2CCOCC2)cc(OC)c1OC(=O)c1cc([N+](=O)[O-])c(C)c([N+](=O)[O-])c1
Second: COc1ccc(NC(=O)c2cc([N+](=O)[O-])ccc2NC(=O)CNC2CCCCC2C)c(OC)c1 (stereo not drawn)
The inhibition of the first is higher: -2.56% for the first, -3.72% for the second.

First: COCCNc1nc2nonc2nc1N(C)Cc1ccc(C)cc1
Second: Cc1ccc(CNC(=O)COc2ccc3c(c2)CCC3)cc1
The inhibition of the first is lower: -1.67% for the first, -1.34% for the second.

First: N#CC(=C1SC=CS1)c1nc(-c2ccccc2)cs1
Second: O=C(NCC1CCCO1)c1ccccc1-c1nc(-c2ccccc2Cl)no1 (stereo not drawn)
The inhibition of the first is lower: 4.25% for the first, 8.29% for the second.

First: CC(C)Nc1ccc(-n2nc3ccccc3[n+]2[O-])cc1
Second: NS(=O)(=O)c1ccc(NC(=O)/C=C/c2ccccc2Cl)cc1
The inhibition of the first is higher: -1.03% for the first, -10.6% for the second.

First: NS(=O)(=O)c1ccc(CNC(=O)c2ccc(Cl)cc2[N+](=O)[O-])cc1
Second: O=C(NCCCNc1ccc([N+](=O)[O-])cc1Cl)c1ccccc1F
The inhibition of the first is higher: 9.9% for the first, 0.76% for the second.

Compared with `CSc1ccccc1NC(=O)c1cnc2sc(C)cn2c1=O`, `COc1ccc(C)cc1NC(=S)Nc1ccccc1SC` is lower in inhibition: 7.27% for the first, -8.72% for the second.

Compared with `COC(=O)[C@@H]1CCCN1C(=O)c1cc(COc2cccc3cccnc23)on1`, `COc1ccc(C(=O)OCc2cc(=O)n3ccsc3n2)cc1F` is lower in inhibition: 7.18% for the first, -0.34% for the second.

Going from `O=C(NCCCn1ccnc1)C1CCCN(S(=O)(=O)c2cc(Cl)ccc2Cl)C1` (stereo not drawn) to `O=C1CCc2cc(S(=O)(=O)N3CCC(C(=O)NCc4ccccc4Cl)CC3)ccc2N1`, the inhibition falls from 1.05% to -0.95%.

Compared with `COc1ccc2c(c1)CC[C@@H]1[C@@H]2CC[C@]2(C)C(=O)CC[C@@H]12`, `C[C@@H]1ON(C)[C@H]2C[C@H]3c4cc(N5CCN(C)CC5)ccc4CCN3C(=O)[C@@H]12` is lower in inhibition: 5.66% for the first, -3.94% for the second.

Going from `CCc1cccc(CC)c1NC(=O)COc1ccccc1C(=O)c1cc(C#N)c(=O)n(C2CCCCC2)c1` to `Cc1ccccc1OCC(=O)Nc1nnc(S(=O)(=O)N2CCCC2)s1`, the inhibition rises from -4.12% to 3.91%.

Compared with `CN(Cc1ccccc1)C(=O)CCC1CCN(C(=O)c2ccco2)CC1`, `CC(=O)n1cc([C@@H]2C=C(C(=O)N3CCN(Cc4ccc5c(c4)OCO5)CC3)O[C@H](OCc3ccc(CO)cc3)C2)c2ccccc21` is higher in inhibition: -1.06% for the first, 3.52% for the second.

Going from `Cc1ccc(C)c(C(C)NC(=O)C2CCCO2)c1` (stereo not drawn) to `Cc1cc(C)c2nc(N3CCC(C(=O)NCCN4CCOCC4)CC3)sc2c1`, the inhibition falls from 0.84% to -1.61%.

Going from `C/C(N)=C(/C#N)C(=O)COC(=O)CNS(=O)(=O)c1ccc(C)cc1` to `Cc1ccc(S(=O)(=O)NCC(=O)NNC(=O)c2ccc(Br)cc2)cc1C`, the inhibition falls from 4.06% to 0.07%.

First: COc1cc(NC(=S)NNC(=O)CC(C)C)c(OC)cc1Cl
Second: O=C(OCc1cc(=O)n2ccsc2n1)C1(c2ccc(Cl)cc2)CC1
The inhibition of the first is higher: 9.57% for the first, 4.84% for the second.

First: CC[C@@H]1CC2=C(C(=O)OC(C)(C)O2)[C@@H](CC)O1
Second: CC1(C)C(C=C(Cl)Cl)C1C(=O)NC(O)C(=O)c1ccccc1 (stereo not drawn)
The inhibition of the first is lower: -4.34% for the first, 14.5% for the second.

Going from `O=C(c1ccc2c(c1)N(Cc1ccc(F)cc1)C(=O)CS2)N1CCOCC1` to `CC1CN(S(=O)(=O)c2cccc(C(F)(F)F)c2)CN1C(=O)N1CCOCC1` (stereo not drawn), the inhibition falls from -0.8% to -4.35%.

`COC(=O)C(=Nc1ccccc1)/C(C(=O)C(=O)N(C)c1ccccc1)=C(\O)c1ccc(Cl)cc1` gave an inhibition of -4.47%.
